# Source: PubChem BioAssay AID1053118 (Broad Institute, 2014)
# Potency and affinity values are given separately. Active and inactive are the calls of the source.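 Rule for the calls: active = fitted half-maximal concentration for ATP signal loss at most twice the top valid dose; inconclusive = flat curve between -70 and -30%, or an invalid fit; inactive = flat within ±30%, wrong direction, or potency past limit.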
# Assay: HepG2 cell cytotoxicity, dose response, cytotoxicity control, cherry-picks, set 5 (AID 1053118)
row,SMILES,outcome
1,CCOC(=O)c1nnn(-c2ccc(OC)cc2)c1N,inactive
2,COc1cccc(S(=O)(=O)N2CC[C@@H]3[C@H]2c2cc(-c4ccc(C#N)cc4)ccc2N[C@@H]3CO)c1,inactive
3,C[C@H]1CN([C@@H](C)CO)C(=O)c2cc(-c3ccccc3)cnc2O[C@H]1CN(C)C(=O)c1cccc(F)c1,inactive
4,C[C@@H]1CN([C@H](C)CO)C(=O)c2cc(-c3ccccc3)cnc2O[C@@H]1CN(C)C(=O)c1cccc(F)c1,inactive
5,CO[C@H]1CN(C)C(=O)c2cc(NC(=O)Nc3ccc(Cl)c(Cl)c3)ccc2OC[C@@H](C)NC[C@H]1C,inactive
6,CCN1CCN(C(c2ccccc2)c2nnnn2Cc2ccccc2)CC1 (stereo unspecified),inactive
7,C[C@H](CO)N1C[C@H](C)[C@H](CN(C)C(=O)Nc2cccc3ccccc23)Oc2c(NC(=O)Nc3ccc(C(F)(F)F)cc3)cccc2C1=O,inactive
8,Cc1ccc(O)c(-c2cc(-c3cccc(Br)c3)n[nH]2)c1,inactive
9,Cc1ccc(S(=O)(=O)N2CC[C@@H]3[C@H]2c2cc(-c4cccc(C(=O)N(C)C)c4)ccc2N[C@@H]3CO)cc1,inactive
10,CCc1nc2c(OCCc3cccc(OC)c3)cccn2c1N(C)C(=O)c1ccc(C)cc1,inactive
11,CCc1ccc(NC(=O)CSc2nnc(-c3ccco3)o2)cc1,inactive
12,COCC(=O)Nc1ccc2c(c1)C(=O)N(C)[C@@H]1CC[C@@H](CC(=O)NCc3ccccc3Cl)O[C@@H]1CO2,inactive
13,COCC(=O)Nc1ccc2c(c1)C(=O)N(C)[C@@H]1CC[C@@H](CC(=O)NCc3ccccc3Cl)O[C@H]1CO2,inactive
14,COc1ccc(C)cc1N(CC(=O)Nc1cccc(N(C)S(C)(=O)=O)c1)S(C)(=O)=O,inactive
15,C[C@@H]1CN([C@H](C)CO)C(=O)c2cc(-c3ccccc3)cnc2O[C@H]1CN(C)Cc1ccccc1,inactive
16,N#Cc1ccc(-c2ccc3c(c2)[C@H]2[C@H](CCN2S(=O)(=O)c2cccc(F)c2)[C@H](CO)N3)cc1,inactive
17,COCC(=O)Nc1ccc2c(c1)C(=O)N(C)[C@H]1CC[C@H](CC(=O)NCc3ccccc3Cl)O[C@H]1CO2,inactive
18,COC(=O)c1cn(CC(=O)NCc2ccco2)c2ccccc12,inactive
19,C[C@H]1CN([C@@H](C)CO)C(=O)c2cccc(NC(=O)Nc3ccc(C(F)(F)F)cc3)c2O[C@H]1CN(C)C(=O)Nc1cccc2ccccc12,inactive
20,O=C(CCC(=O)c1cccs1)NCc1cccnc1,inactive
21,CCCCNC(=O)Nc1nc2ccc(CC)cc2s1,inactive
